Measured values published in the supplement of paper PMC3484114.
± gives the standard deviation.

The compounds below were run on OVCAR-3-derived ovarian cancer stem-like cells (spheroids) (assay: cell growth relative to untreated control; higher = more growth (less inhibition)). Details: 2.29 µM; 96 h.
In short: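 Stem-like cells derived from OVCAR-3 spheroids were dissociated with trypsin and seeded at 50,000 cells/mL in stem cell medium in ultra-low attachment 96-well plates, then preincubated for 24 h. Each compound was added at 2.29 uM to 4 replicate wells and left for 96 h at 37°C, 5% CO2. Viability came from TOX8 resazurin fluorescence (ex 560/em 590 nm) read after 4 h. Percent growth was expressed relative to untreated wells, after blank subtraction and removal of outliers by the Grubbs test.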

Compound	cell growth [%]
O=S1(=O)OCCOS(=O)(=O)C1Cc1ccccc1	93.4 ± 15
CC(C)(C)c1ccc(OC2CCO2)cc1 (stereo not drawn)	89.3 ± 19
Cn1cnc([N+](=O)[O-])c1Sc1nnnn1-c1ccccc1	92.6 ± 24
